# The source made the active and inactive calls. Rule for the calls: active = hit-call score of the fitted dose curve at least 0.9, where 1 is the maximum; inactive = score below 0.9.
# Read-out: solute carrier (SLC22A6), SLC22A6 (gene 9356)
# Assay: LTEA_HepaRG_SLC22A6: Life Technologies and Expression Analysis (LTEA) Assay for solute carrier (SLC22A6) using HepaRG (AID 2283653)
# Conditions: mRNA level, 48 h; actives raise or lower the signal
# Method: LTEA_HepaRG is a cell based, multiplexed-readout assay that uses HepaRG, a human liver cell line, with measurements taken at 48 hours after chemical dosing on a 96-well plate.LTEA_HepaRG_SLC22A6 is one of 102 assay component(s) measured in the LTEA HepaRG cell culture assay. It is a marker of NR mediated transport.Data from the assay component LTEA_HepaRG_SLC22A6 was analyzed into 1 endpoint. This assay endpoint, LTEA_HepaRG_SLC22A6, was analyzed with bidirectional fitting relative to DMSO as the negative control and baseline of activity. Using a type of inducible reporter, measures of mRNA induction for gain or loss-of-signal activity can be used to understand regulation of transcription factor activity. To generalize the intended target to other relatable targets, this assay endpoint is annotated to the transporter intended target family, where the subfamily is organic anion transporter.
# A total of 1060 chemcials from the ToxCast library were tested in eight-point concentration-response experiments. Cell culture and cytotoxicity assays were conducted at Thermo Fisher Scientific's Custom Services facility (Madison, WI). A single lot of human HepaRG cells (Thermo Fisher Scientific, Frederick, MD) was used for the cell culture experiments. 96-well format collagen type I coated plates of human HepaRG cells were prepared using established methods. Briefly, cryopreserved HepaRG cells were thawed, plated at a density of approximately 100,000 cells/well in HepaRG Thaw, Plate, and General Purpose media (HPRG770, Thermo Fisher Scientific), and incubated for 48 hours. 0.5% DMSO was selected as vehicle control to balance the requisite need of DMSO in HepaRG cultures to maintain differentiation (for example, baseline metabolism, proportions of hepatocytes vs. cholangiocytes), while enabling further hepatic receptor pathway activation (for example, PXR and CAR) in response to chemical exposure. 48 hours after plating, the culture medium was replaced with HepaRG Serum-Free Incudtion Media. Cells were exposed to each test chemical in duplicate and maintained in CO2 incubators for another 48 hours. Chemical plates were thawed to room temperature and 200x concentrations of treatment groups were prepared. 8-point conentration-reponse curves were made with the highest exposure at 100 uM, followed by half-log dilutions, all in 0.5% DMSO. Each test plate contained variouse controls, induction positive controls (1mM phenobarbital), cytotoxicity positive controls ([…] aflatoxin B1), vehicle controls (0.5% DMSO), and total lysis controls (0.5% DMSO). Cell morphology images were taken using an Essen IncuCyte FLR automated microscope, with six 96-well plates imaged in about 24 minutes. Images were captured and exported and JPEG files. Spent culture media was transfered to black-well plates for the LDH assay, and remaining media was sorted at -80 C for later use. Cells were treated with RLT buffer and frozen until shipped for gene expression analysis. Total RNA was isolated from the cell suspension in 75 uL of Buffer RLT (Qiagen, Germantown, MD 20874) by Quintiles/Expression Analysis (Durham, NC) using a custom isolation procedure. Total RNA from each plate well was transferred to a preamplification plate. Fluidigm's 96.96 Dynamic ArrayTM (Fluidigm, Amsterdam, the Netherlands) technology was used for gene expression analyses by quantitative reverse transcription polymerase chain reaction (qRT-PCR, performed by Quintiles/Expression Analysis, Durham, NC)89. Standard TaqManTM Assays (Applied Biosystems/ThermoFisher Scientific, Foster City, CA) were used to assess the expression of 93 genes selected based on their selectivity and sensitivity to important hepatic receptors known to be modulated by environmental chemicals; importance in human hepatocyte functionality; and hepatotoxicity. […]
row,Structure (SMILES),outcome
1,CC(COc1ccc(Oc2ccccc2)cc1)Oc1ccccn1 (stereo not given),inactive
2,CSc1nc(NC(C)C)nc(NC(C)C)n1,inactive
3,CCOP(=S)(OCC)Oc1ccc2c(C)c(Cl)c(=O)oc2c1,inactive
4,CC[C@H](C)[C@H]1O[C@]2(C=C[C@@H]1C)C[C@@H]1C[C@@H](C/C=C(\C)[C@@H](O[C@H]3C[C@H](OC)[C@@H](O[C@H]4C[C@H](OC)[C@@H](NC)[C@H](C)O4)[C@H](C)O3)[C@@H](C)/C=C/C=C3\CO[C@@H]4[C@H](O)C(C)=C[C@@H](C(=O)O1)[C@]34O)O2,inactive
5,CC1(C(=O)Nc2ccc(O)c(Cl)c2Cl)CCCCC1,inactive
6,CCOP(=S)(Oc1cnc(C(C)(C)C)nc1)OC(C)C (stereo not given),inactive
7,CCc1cccc(CC)c1N(COC)C(=O)CCl,inactive
8,CNC(=O)Oc1cccc2c1OC(C)(C)O2,inactive
9,CCOC(=O)CC(SP(=O)(OC)OC)C(=O)OCC (stereo not given),inactive
10,CCCCN(CC)c1c([N+](=O)[O-])cc(C(F)(F)F)cc1[N+](=O)[O-],inactive
